# From PubChem BioAssay
# Active and inactive are the calls of the source. Unless noted, no rule for the calls is given here.
# Columns and labels:
# [1] = system: XIP peptide (Xip251-270) binding; assay: XIP fragment 251-270 binding compounds – biochemical, small-molecule microarray, fluorescence 635/667 nm, 0.1 µg/mL protein, primary screen (AID 1182); details: fluorescent protein binding, 635 nm, higher = more signal, called active from +8 up or from −8 down
# XIP peptide (Xip251-270) = assay: compounds binding XIP fragment 251-270 – biochemical, small-molecule microarray, fluorescence 635/667 nm, 0.5 µg/mL protein, primary screen (AID 1183); details: fluorescence 635 nm, higher = more signal
# [2] = blood-stage malaria parasite viability loss – strain 3D7, DAPI fluorescence, 100 nL, primary screen (AID 1184);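 also: parasites grown inside human red blood cells in medium with human serum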; details: P. falciparum 3D7 growth, 3 d, higher = more signal
# [3] = biological target: Homeobox protein Hox-A13 (Mus musculus) (UniProt Q62424); assay: disruptors of Hoxa13 oligonucleotide interaction – biochemical, fluorescence polarization, labeled oligonucleotide, primary screen (AID 1185); details: Hoxa13:DNA binding, 15 min, higher = more signal, called active from +8 up or from −8 down
# [4] = blockers of DNA damage checkpoint Chk1 activation – imaging, HeLa, hydroxyurea, phospho-Chk1 antibody, percent positive cells, primary screen (AID 1186); details: hydroxyurea-induced phospho-Chk1 immunofluorescence imaging, higher = more signal
# [5] = blockers of DNA damage checkpoint Chk1 activation – imaging, HeLa, hydroxyurea, phospho-Chk1 nuclear intensity, primary screen (AID 1187); details: hydroxyurea-induced phospho-Chk1 immunofluorescence imaging, higher = more signal
# Chain of Homeobox protein Hox-A13 (Mus musculus) (Q62424 whole entry, looked up): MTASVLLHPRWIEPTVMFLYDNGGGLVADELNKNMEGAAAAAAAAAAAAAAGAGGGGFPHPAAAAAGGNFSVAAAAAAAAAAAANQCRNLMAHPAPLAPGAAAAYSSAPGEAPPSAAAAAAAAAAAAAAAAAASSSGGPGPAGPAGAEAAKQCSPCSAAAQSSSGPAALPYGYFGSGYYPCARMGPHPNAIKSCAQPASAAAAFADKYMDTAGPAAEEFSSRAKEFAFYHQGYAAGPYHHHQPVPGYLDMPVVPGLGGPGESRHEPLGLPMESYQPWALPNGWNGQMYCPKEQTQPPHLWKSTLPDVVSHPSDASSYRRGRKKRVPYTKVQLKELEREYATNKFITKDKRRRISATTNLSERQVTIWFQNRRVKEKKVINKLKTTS
Structure (SMILES),composite z-score [1],composite z-score (XIP peptide (Xip251-270)),z-score [2],z-score [3],z-score [4],z-score [5]
COC(=O)c1c2oc(c1C(=O)OC)C(=O)N1CCC[C@H]1Cn1nncc1CN(Cc1ccccc1)C(=O)N[C@H](CO)CC2,-0.0783 (inactive),0.59,-0.414,-3.78 (inactive),0.159 (inactive),0.306 (inactive)
CCCCCCCCCCC(O)C1C=CC2C(=O)N(C)C(=O)C2N1Nc1cc(OC)c(OC)c(OC)c1 (stereo not drawn),0.275 (inactive),-0.924,-0.326,-3.83 (inactive),0.569 (inactive),-0.418 (inactive)
CCCCC=C[C@@H](NC(=O)c1ccccc1)c1ccccc1,0.558 (inactive),0.496,-1.47,2.61 (inactive),0.855 (inactive),0.274 (inactive)
[N-]=[N+]=Nc1ccccc1C[C@]1(C(=O)NCc2ccccc2)COC(c2ccc(OCCCO)cc2)=N1,0.261 (inactive),0.651,-2.38,-5.36 (inactive),-0.364 (inactive),-0.571 (inactive)
C=C(/C(=C/C[C@@H](OC(C)=O)c1ccc(CO)o1)c1cc(C(=O)OC)ccc1OC)C(C)C,0.698 (inactive),0.135,-0.485,-4.95 (inactive),0.623 (inactive),0.273 (inactive)
O=C1c2ccccc2[C@](Cc2ccccc2I)(C(=O)NC2CC2)[C@H](c2ccc(CO)cc2)N1Cc1ccccc1C(F)(F)F,0.135 (inactive),0.59,-1.89,-4.02 (inactive),-0.0771 (inactive),-0.189 (inactive)
CN1C(=O)[C@@]2(Cc3ccccc3)N=C(c3ccc(OCCCO)cc3)O[C@H]2c2ccccc21,1.11 (inactive),0.687,-2.26,-4.01 (inactive),-0.632 (inactive),-0.864 (inactive)
CO[C@H]1O[C@H](CO)[C@@H](OC(=O)Nc2cccc(F)c2)[C@H](OC(=O)Nc2ccccc2-c2ccccc2)[C@H]1OC(=O)Nc1ccccc1-c1ccccc1,0.184 (inactive),0.857,-1.7,-4.36 (inactive),-0.788 (inactive),-1.36 (inactive)
CCC(CC)C(O)C1C=CC2C(=O)N(c3ccccc3)C(=O)C2N1Nc1ccc([N+](=O)[O-])cc1 (stereo not drawn),0.39 (inactive),0.493,1.38,-3.49 (inactive),-0.37 (inactive),-1.56 (inactive)
CC(C)N1CC=CC23O[C@@H]4/C=C\CCCOC(=O)C4[C@H]2C(=O)N(CCCCCCO)[C@@H]3C1=O (stereo partly drawn),1.15 (inactive),-0.853,-0.064,-5.14 (inactive),-0.765 (inactive),-0.0806 (inactive)
C=CCC(OC(C)=O)[C@@H]1[C@@H](N(Cc2cccc3ccccc23)C(=O)c2ccc(-c3ccccc3)cc2)c2cc(OCCCO)ccc2N1C(=O)c1ccc(-c2ccccc2)cc1 (stereo partly drawn),-0.303 (inactive),-0.811,0.579,-1.17 (inactive),0.492 (inactive),0.0424 (inactive)
[N-]=[N+]=Nc1ccccc1C[C@]1(C(=O)O)N=C(c2ccc(OCCCO)cc2)O[C@H]1c1ccccc1N=[N+]=[N-],0.466 (inactive),0.532,-1.5,-4.13 (inactive),-0.281 (inactive),0.0939 (inactive)
C=C(C)[C@@H]1CC=C(C(O)C2C=CC3C(=O)N(c4ccccc4)C(=O)C3N2Nc2ccc(C#N)cc2)CC1 (stereo partly drawn),0.476 (inactive),0.642,0.807,1.21 (inactive),-0.169 (inactive),0.008 (inactive)
[N-]=[N+]=Nc1ccccc1C[C@]1(C(=O)O)N=C(c2ccc(OCCCO)cc2)O[C@H]1c1ccccc1,0.471 (inactive),0.641,0.283,-5.34 (inactive),0.496 (inactive),0.558 (inactive)
CC(C)C(=C=CC[C@H](O)c1cccc(OCCO)c1)CCO,0.675 (inactive),0.0075,0.585,-1.92 (inactive),0.0348 (inactive),0.549 (inactive)
CC(C)OC(=O)CC(=O)CC(O)c1ccc([N+](=O)[O-])cc1 (stereo not drawn),0.319 (inactive),0.469,0.697,-1.67 (inactive),-0.0884 (inactive),-0.438 (inactive)
O=C1OCC=C[C@H]2OC34C=CCN(c5ccc6ccccc6c5)C(=O)[C@H]3N(CCCCCO)C(=O)[C@@H]4[C@@H]12 (stereo partly drawn),0.407 (inactive),0.351,-0.471,-4.6 (inactive),0.464 (inactive),0.0639 (inactive)

Structure (SMILES),composite z-score [1],composite z-score (XIP peptide (Xip251-270)),z-score [2],z-score [3],z-score [4],z-score [5]
Cc1cccc([C@H]2C[C@H]3C(I)=C[C@@H]2C(=O)[C@]32CO2)c1,0.162 (inactive),-0.452,1.22,-1.53 (inactive),-0.33 (inactive),-0.466 (inactive)
CN1C(=O)C2C=CC(C(O)c3ccc(F)cc3)N(NC(=O)OC(C)(C)C)C2C1=O (stereo not drawn),-0.0758 (inactive),0.258,-0.383,-2.11 (inactive),0.058 (inactive),-0.173 (inactive)
COc1ccc(C#Cc2ccc3c(c2)[C@]2(C(=O)N3)[C@H](C(=O)Nc3nc4ccccc4s3)[C@H]3C(=O)O[C@H](c4ccccc4)[C@H](c4ccccc4)N3[C@@H]2c2ccccc2OCCO)cc1,0.416 (inactive),0.598,-2.21,-0.889 (inactive),-0.347 (inactive),-0.392 (inactive)
COCC1C2CC[C@H]3C(OCc4ccc(OC)cc4)OC[C@]4(C)[C@H]3C2=C(CN4C(=O)OC(C)(C)C)[C@H](C)C1COC (stereo partly drawn),-0.272 (inactive),0.682,-0.821,-4.09 (inactive),-0.615 (inactive),-0.719 (inactive)
CCCNC(=O)[C@@]1(Sc2ccc(C)cc2)CC(=O)N(C(C)C)[C@@H]1c1ccc(CO)cc1I,1.51 (inactive),-0.964,-0.221,-3.48 (inactive),0.366 (inactive),0.197 (inactive)
CCc1cccc(NC(=O)O[C@H]2[C@H](OC(=O)Nc3ccccc3)[C@H](OC(=O)Nc3ccccc3)[C@@H](OC)O[C@@H]2CO)c1,1.54 (inactive),0.829,-1.49,-5.74 (inactive),0.156 (inactive),0.628 (inactive)
CC(C)CNC(=O)[C@@]1(C)c2ccccc2C(=O)N(Cc2cc(C(F)(F)F)cc(C(F)(F)F)c2)[C@H]1c1ccc(CO)cc1,-0.337 (inactive),0.145,-0.607,-2.63 (inactive),0.0613 (inactive),0.447 (inactive)
C=CCNC(=O)[C@@H]1[C@H]2C(=O)O[C@H](c3ccccc3)[C@H](c3ccccc3)N2[C@H](c2ccc(OCCO)cc2)[C@@]12C(=O)N(C(=O)OCCOC)c1ccc(C#CCCO)cc12,0.649 (inactive),0.69,-1.56,-1.19 (inactive),-0.604 (inactive),-0.826 (inactive)
CCOC(=O)C[C@H]1[C@H](OC(=O)c2cc3ccccc3oc2=O)[C@@H](NC(=O)c2ccc3ccccc3c2)c2cc(OCCCO)ccc2N1C(=O)Cc1ccc(OC)cc1,0.515 (inactive),0.335,-0.791,-2.96 (inactive),0.204 (inactive),-0.322 (inactive)
C=CC[C@H](OC(=O)Nc1ccc(SC)cc1)c1ccc(OCCO)cc1,1.07 (inactive),-0.141,0.749,-6.15 (inactive),0.108 (inactive),1.03 (inactive)
COCCOC(=O)N1C(=O)[C@@]2(c3cc(C#CCC(C(=O)OC)C(=O)OC)ccc31)[C@H](c1ccc(O)cc1)N1[C@H](c3ccccc3)[C@H](c3ccccc3)OC(=O)[C@H]1[C@@H]2C(=O)NC[C@H](O)c1ccccc1,0.398 (inactive),0.465,-0.474,-2.44 (inactive),0.101 (inactive),0.524 (inactive)
CCOC(=O)C1=C[C@@H](C(C)(C)C)N(S(=O)(=O)c2ccc(C)cc2)[C@H]1c1ccccc1,0.19 (inactive),0.311,-2.01,-0.661 (inactive),0.327 (inactive),-0.0853 (inactive)
COc1ccc([Si](C)(C)[C@H]2[C@H](CCO)O[C@@]3(C(=O)N(Cc4ccccc4)c4ccc(N5C(=O)c6ccccc6Oc6ccccc65)cc43)[C@@H]2C)cc1,0.823 (inactive),0.601,-1.75,-1.76 (inactive),0.564 (inactive),-0.608 (inactive)
CN1C(=O)C2C=CC(C(O)c3cc(C(F)(F)F)cc(C(F)(F)F)c3)N(Nc3ccccc3)C2C1=O (stereo not drawn),1.9 (inactive),0.128,1.08,-3.84 (inactive),-0.0145 (inactive),0.0934 (inactive)
CCCC=C(CCC)[C@@H](NC(=O)CCc1ccccc1)c1ccc(C(F)(F)F)cc1,-0.143 (inactive),0.75,-1.65,-3.8 (inactive),0.007 (inactive),-0.287 (inactive)
C=CCOC(=O)[C@H]1[C@@H]2C(=O)O[C@@H](c3ccccc3)[C@@H](c3ccccc3)N2[C@@H](c2ccc(OCCOC(=O)[C@H]3C[C@H]4C(=O)N[C@@H](CCCCNC(C)=O)C(=O)N4[C@H]3c3cccc(OCCO)c3)cc2)[C@]12C(=O)Nc1ccc(I)cc12,0.996 (inactive),0.68,-1.61,2.36 (inactive),-0.138 (inactive),0.239 (inactive)
